# From the supplement of paper PMC4466140
# Columns and labels:
# Assay in all cases: SPOT peptide array binding signal intensity (averaged, normalized) (arbitrary units (background-subtracted, floor 0; scale differs between SH3 domains)); higher = stronger binding of the SH3 domain to the peptide
# AgAbp1 = target: AgAbp1
# Summary of the method: (§1)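 SH3 domains from four yeast species were expressed as GST fusions in E. coli BL21(DE3) and purified on glutathione Sepharose. Each was incubated at 10 μg/ml overnight at 4°C in TBS-based blocking buffer on cellulose membranes bearing synthetic 15-mer peptides, in which serines replaced cysteines. Bound protein was detected with anti-GST antibody, an HRP anti-mouse secondary and luminol, then imaged and quantified with Genespotter. The binding signal is the normalized, background-subtracted spot intensity averaged over replicates, in arbitrary units that are not the same from one domain to another.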
# AgBbc1 = target: AgBbc1
# Summary of the method: as §1
# AgBem1-D1 = target: AgBem1-D1
# Summary of the method: as §1
# AgBzz1-D1 = target: AgBzz1-D1
# Summary of the method: as §1
# AgBzz1-D2 = target: AgBzz1-D2
# Summary of the method: as §1
# AgCyk3 = target: AgCyk3
# Summary of the method: as §1
# AgFus1 = target: AgFus1
# Summary of the method: as §1
# AgHof1 = target: AgHof1
# Summary of the method: as §1
# AgHse1 = target: AgHse1
# Summary of the method: as §1
# AgLsb1 = target: AgLsb1
# Summary of the method: as §1
# AgLsb4 = target: AgLsb4
# Summary of the method: as §1
# AgMyo5 = target: AgMyo5
# Summary of the method: as §1
# AgNbp2 = target: AgNbp2
# Summary of the method: as §1
# AgRvs167 = target: AgRvs167
# Summary of the method: as §1
# AgSho1 = target: AgSho1
# Summary of the method: as §1
# AgSla1-D1-D2 = target: AgSla1-D1-D2
# Summary of the method: as §1
# AgSla1-D3 = target: AgSla1-D3
# Summary of the method: as §1
# CaAbp1-D1 = target: CaAbp1-D1
# Summary of the method: as §1
# CaAbp1-D2 = target: CaAbp1-D2
# Summary of the method: as §1
# CaBbc1 = target: CaBbc1
# Summary of the method: as §1
# CaBem1-D1 = target: CaBem1-D1
# Summary of the method: as §1
# CaBzz1-D1 = target: CaBzz1-D1
# Summary of the method: as §1
# CaBzz1-D2 = target: CaBzz1-D2
# Summary of the method: as §1
# CaCyk3 = target: CaCyk3
# Summary of the method: as §1
# CaFus1 = target: CaFus1
# Summary of the method: as §1
# CaHof1 = target: CaHof1
# Summary of the method: as §1
# CaHse1 = target: CaHse1
# Summary of the method: as §1
# CaLsb1 = target: CaLsb1
# Summary of the method: as §1
# CaLsb4 = target: CaLsb4
# Summary of the method: as §1
# CaMyo5 = target: CaMyo5
# Summary of the method: as §1
# CaNbp2 = target: CaNbp2
# Summary of the method: as §1
# CaRvs167 = target: CaRvs167
# Summary of the method: as §1
# CaRvs167-3 = target: CaRvs167-3
# Summary of the method: as §1
# CaSho1 = target: CaSho1
# Summary of the method: as §1
# CaSla1-D1-D2 = target: CaSla1-D1-D2
# Summary of the method: as §1
# CaSla1-D3 = target: CaSla1-D3
# Summary of the method: as §1
# ScAbp1 = target: ScAbp1
# Summary of the method: as §1
# ScBbc1 = target: ScBbc1
# Summary of the method: as §1
# ScBem1-D1 = target: ScBem1-D1
# Summary of the method: as §1
# ScBzz1-D1 = target: ScBzz1-D1
# Summary of the method: as §1
# ScBzz1-D2 = target: ScBzz1-D2
# Summary of the method: as §1
# ScCyk3 = target: ScCyk3
# Summary of the method: as §1
# ScFus1 = target: ScFus1
# Summary of the method: as §1
# ScHof1 = target: ScHof1
# Summary of the method: as §1
# ScHse1 = target: ScHse1
# Summary of the method: as §1
# ScLsb1 = target: ScLsb1
# Summary of the method: as §1
# ScLsb2 = target: ScLsb2
# Summary of the method: as §1
# ScLsb3 = target: ScLsb3
# Summary of the method: as §1
# ScLsb4 = target: ScLsb4
# Summary of the method: as §1
# ScMyo3 = target: ScMyo3
# Summary of the method: as §1
# ScMyo5 = target: ScMyo5
# Summary of the method: as §1
# ScNbp2 = target: ScNbp2
# Summary of the method: as §1
# ScPex13 = target: ScPex13
# Summary of the method: as §1
# ScRvs167 = target: ScRvs167
# Summary of the method: as §1
# ScSho1 = target: ScSho1
# Summary of the method: as §1
# ScSla1-D1-D2 = target: ScSla1-D1-D2
# Summary of the method: as §1
# ScSla1-D3 = target: ScSla1-D3
# Summary of the method: as §1
# SpAbp1-D1 = target: SpAbp1-D1
# Summary of the method: as §1
# SpBbc1 = target: SpBbc1
# Summary of the method: as §1
# SpBzz1-D1 = target: SpBzz1-D1
# Summary of the method: as §1
# SpBzz1-D2 = target: SpBzz1-D2
# Summary of the method: as §1
# SpCyk3 = target: SpCyk3
# Summary of the method: as §1
# SpHof1 = target: SpHof1
# Summary of the method: as §1
# SpHof1-2 = target: SpHof1-2
# Summary of the method: as §1
# SpHof1-3 = target: SpHof1-3
# Summary of the method: as §1
# SpHse1 = target: SpHse1
# Summary of the method: as §1
# SpLsb1 = target: SpLsb1
# Summary of the method: as §1
# SpLsb4 = target: SpLsb4
# Summary of the method: as §1
# SpMyo1 = target: SpMyo1
# Summary of the method: as §1
# SpNbp2 = target: SpNbp2
# Summary of the method: as §1
# SpPex13 = target: SpPex13
# Summary of the method: as §1
# SpRvs167 = target: SpRvs167
# Summary of the method: as §1
# SpSla1-D1-D2 = target: SpSla1-D1-D2
# Summary of the method: as §1
# SpSla1-D3 = target: SpSla1-D3
# Summary of the method: as §1
binder,measurement,setting,value
AHFQPQRTAPKPPIS,SPOT peptide array binding signal intensity,AgAbp1,2.5
same,SPOT peptide array binding signal intensity,AgBbc1,89.8
same,SPOT peptide array binding signal intensity,AgBem1-D1,58.8
same,SPOT peptide array binding signal intensity,AgBzz1-D1,16
same,SPOT peptide array binding signal intensity,AgBzz1-D2,54.5
same,SPOT peptide array binding signal intensity,AgCyk3,≤ 0
same,SPOT peptide array binding signal intensity,AgFus1,≤ 0
same,SPOT peptide array binding signal intensity,AgHof1,3
same,SPOT peptide array binding signal intensity,AgHse1,18
same,SPOT peptide array binding signal intensity,AgLsb1,16.8
same,SPOT peptide array binding signal intensity,AgLsb4,0.5
same,SPOT peptide array binding signal intensity,AgMyo5,954
same,SPOT peptide array binding signal intensity,AgNbp2,3970
same,SPOT peptide array binding signal intensity,AgRvs167,0.583
same,SPOT peptide array binding signal intensity,AgSho1,≤ 0
same,SPOT peptide array binding signal intensity,AgSla1-D1-D2,≤ 0
same,SPOT peptide array binding signal intensity,AgSla1-D3,1
same,SPOT peptide array binding signal intensity,CaAbp1-D1,65.5
same,SPOT peptide array binding signal intensity,CaAbp1-D2,33.8
same,SPOT peptide array binding signal intensity,CaBbc1,743
same,SPOT peptide array binding signal intensity,CaBem1-D1,958
same,SPOT peptide array binding signal intensity,CaBzz1-D1,779
same,SPOT peptide array binding signal intensity,CaBzz1-D2,136
same,SPOT peptide array binding signal intensity,CaCyk3,≤ 0
same,SPOT peptide array binding signal intensity,CaFus1,≤ 0
same,SPOT peptide array binding signal intensity,CaHof1,≤ 0
same,SPOT peptide array binding signal intensity,CaHse1,2.5
same,SPOT peptide array binding signal intensity,CaLsb1,≤ 0
same,SPOT peptide array binding signal intensity,CaLsb4,23
same,SPOT peptide array binding signal intensity,CaMyo5,33.6
same,SPOT peptide array binding signal intensity,CaNbp2,3970
same,SPOT peptide array binding signal intensity,CaRvs167,12.8
same,SPOT peptide array binding signal intensity,CaRvs167-3,≤ 0
same,SPOT peptide array binding signal intensity,CaSho1,11.8
same,SPOT peptide array binding signal intensity,CaSla1-D1-D2,54.5
same,SPOT peptide array binding signal intensity,CaSla1-D3,0.75
same,SPOT peptide array binding signal intensity,ScAbp1,11
same,SPOT peptide array binding signal intensity,ScBbc1,165
same,SPOT peptide array binding signal intensity,ScBem1-D1,6
same,SPOT peptide array binding signal intensity,ScBzz1-D1,17.5
same,SPOT peptide array binding signal intensity,ScBzz1-D2,12.8
same,SPOT peptide array binding signal intensity,ScCyk3,≤ 0
same,SPOT peptide array binding signal intensity,ScFus1,≤ 0
same,SPOT peptide array binding signal intensity,ScHof1,0.5
same,SPOT peptide array binding signal intensity,ScHse1,37
same,SPOT peptide array binding signal intensity,ScLsb1,0.25
same,SPOT peptide array binding signal intensity,ScLsb2,35
same,SPOT peptide array binding signal intensity,ScLsb3,152
same,SPOT peptide array binding signal intensity,ScLsb4,5
same,SPOT peptide array binding signal intensity,ScMyo3,1610
same,SPOT peptide array binding signal intensity,ScMyo5,1320
same,SPOT peptide array binding signal intensity,ScNbp2,6790
same,SPOT peptide array binding signal intensity,ScPex13,212
same,SPOT peptide array binding signal intensity,ScRvs167,59.8
same,SPOT peptide array binding signal intensity,ScSho1,≤ 0
same,SPOT peptide array binding signal intensity,ScSla1-D1-D2,265
same,SPOT peptide array binding signal intensity,ScSla1-D3,44
same,SPOT peptide array binding signal intensity,SpAbp1-D1,≤ 0
same,SPOT peptide array binding signal intensity,SpBbc1,22
same,SPOT peptide array binding signal intensity,SpBzz1-D1,258
same,SPOT peptide array binding signal intensity,SpBzz1-D2,18.1
same,SPOT peptide array binding signal intensity,SpCyk3,≤ 0
same,SPOT peptide array binding signal intensity,SpHof1,1.62
same,SPOT peptide array binding signal intensity,SpHof1-2,2
same,SPOT peptide array binding signal intensity,SpHof1-3,34
same,SPOT peptide array binding signal intensity,SpHse1,70.1
same,SPOT peptide array binding signal intensity,SpLsb1,36.8
same,SPOT peptide array binding signal intensity,SpLsb4,87.5
same,SPOT peptide array binding signal intensity,SpMyo1,2050
same,SPOT peptide array binding signal intensity,SpNbp2,264
same,SPOT peptide array binding signal intensity,SpPex13,≤ 0
same,SPOT peptide array binding signal intensity,SpRvs167,13.9
same,SPOT peptide array binding signal intensity,SpSla1-D1-D2,≤ 0
same,SPOT peptide array binding signal intensity,SpSla1-D3,≤ 0
